In the supplement of paper PMC3334620:
Over roughly 33,000 sequences, “E-score (-0.5 to 0.5)” has its median near -0.053; the highest 2% begin near 0.37. Many of the other results were omitted from the sample, so the highest values are more common in it than they were.

These sequences were tested against Hap1 (UniProt P0CE41) (assay: PBM E-score (8-mer binding enrichment) (E-score (-0.5 to 0.5)); higher = stronger / more preferred TF binding). Conditions: protein concentration: 200 nM; construct: GST-DNA-binding domain.
Chain of UniProt P0CE41 (P0CE41 whole entry, the tested form may be a part): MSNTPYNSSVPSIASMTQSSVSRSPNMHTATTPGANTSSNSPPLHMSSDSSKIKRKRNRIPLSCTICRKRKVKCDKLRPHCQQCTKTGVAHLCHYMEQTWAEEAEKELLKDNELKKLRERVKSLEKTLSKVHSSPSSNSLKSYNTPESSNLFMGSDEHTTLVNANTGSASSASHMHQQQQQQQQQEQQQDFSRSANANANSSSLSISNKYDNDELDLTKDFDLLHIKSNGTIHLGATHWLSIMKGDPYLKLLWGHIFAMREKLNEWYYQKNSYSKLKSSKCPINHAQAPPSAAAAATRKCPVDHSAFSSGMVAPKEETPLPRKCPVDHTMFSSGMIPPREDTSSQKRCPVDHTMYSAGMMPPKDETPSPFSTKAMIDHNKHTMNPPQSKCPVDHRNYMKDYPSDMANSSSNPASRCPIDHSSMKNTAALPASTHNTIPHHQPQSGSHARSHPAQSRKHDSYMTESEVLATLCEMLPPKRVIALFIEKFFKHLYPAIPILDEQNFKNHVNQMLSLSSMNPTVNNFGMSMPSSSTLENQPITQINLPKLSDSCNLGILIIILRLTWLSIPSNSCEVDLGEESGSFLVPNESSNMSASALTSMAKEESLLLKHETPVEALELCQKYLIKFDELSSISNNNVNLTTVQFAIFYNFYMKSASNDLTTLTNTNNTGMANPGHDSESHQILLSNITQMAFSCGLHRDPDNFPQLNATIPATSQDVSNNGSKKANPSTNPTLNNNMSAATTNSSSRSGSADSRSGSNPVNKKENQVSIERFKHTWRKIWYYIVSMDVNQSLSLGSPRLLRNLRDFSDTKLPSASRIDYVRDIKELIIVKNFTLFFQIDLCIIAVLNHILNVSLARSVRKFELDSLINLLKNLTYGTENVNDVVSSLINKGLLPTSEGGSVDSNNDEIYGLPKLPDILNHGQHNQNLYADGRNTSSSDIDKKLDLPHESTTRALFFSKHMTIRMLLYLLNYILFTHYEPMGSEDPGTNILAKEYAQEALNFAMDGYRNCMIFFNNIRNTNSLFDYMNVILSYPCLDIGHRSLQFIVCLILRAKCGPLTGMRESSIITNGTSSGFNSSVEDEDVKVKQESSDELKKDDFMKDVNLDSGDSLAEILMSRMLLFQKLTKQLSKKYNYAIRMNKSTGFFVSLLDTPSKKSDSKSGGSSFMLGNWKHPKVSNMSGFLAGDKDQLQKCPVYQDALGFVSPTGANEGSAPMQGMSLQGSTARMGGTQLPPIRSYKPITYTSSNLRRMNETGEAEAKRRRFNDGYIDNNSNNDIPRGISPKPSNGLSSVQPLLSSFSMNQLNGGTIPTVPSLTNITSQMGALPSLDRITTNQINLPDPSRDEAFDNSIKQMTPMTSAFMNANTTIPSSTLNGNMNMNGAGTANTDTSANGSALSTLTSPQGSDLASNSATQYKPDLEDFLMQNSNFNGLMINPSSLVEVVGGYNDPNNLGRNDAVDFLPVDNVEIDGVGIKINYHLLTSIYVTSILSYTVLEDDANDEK
How it was run: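 PURExpress in vitro transcription/translation supplied GST-tagged yeast transcription factors, either full-length or DNA-binding domain. Applied at about 100-200 nM to universal all-10-mer Agilent arrays double-stranded by primer extension, the bound protein was detected with fluorescent anti-GST. E-scores, modified Wilcoxon-Mann-Whitney statistics, were given by the Universal PBM Analysis Suite to ungapped eight-base words pooled with their reverse complements after masliner normalisation.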
With CGCCGGCA the “PBM E-score” value was 0.349.
In the case of GCCCGGGA, the “PBM E-score” value is reported as 0.316.
For ATCTCCGC, the “PBM E-score” value was 0.455.
ACCCGGTA was tested, and the “PBM E-score” value was 0.376.
For AAGTCCAA, the “PBM E-score” value was -0.00743.
With AACCGGGG the “PBM E-score” value was 0.301.
With CCGGTAAA the “PBM E-score” value was 0.456.
With AGTCCATC the “PBM E-score” value was -0.027.
With ATCGGGGA the “PBM E-score” value was 0.386.
For TAACGGAA, the “PBM E-score” value was 0.375.
With CGAGGCCA the “PBM E-score” value was 0.022.
In the case of ATCTCTAC, the “PBM E-score” value is reported as -0.223.
For TGGTTTAA, the “PBM E-score” value was -0.161.
CGTACGAG was tested, and the “PBM E-score” value was 0.0155.
CAGCATTC was tested, and the “PBM E-score” value was -0.162.
With GGGGGATA the “PBM E-score” value was 0.134.
In the case of CTGATTTC, the “PBM E-score” value is reported as -0.0451.
AGCGGGCG was tested, and the “PBM E-score” value was 0.222.
In the case of AGCCGGAC, the “PBM E-score” value is reported as 0.409.
For ACATCGGA, the “PBM E-score” value was 0.265.
In the case of AACGCCCC, the “PBM E-score” value is reported as 0.128.
In the case of AACTCCAT, the “PBM E-score” value is reported as 0.139.
AGGCGGAA was tested, and the “PBM E-score” value was 0.0183.
With CGGGAATA the “PBM E-score” value was 0.458.
ATGAAGTG was tested, and the “PBM E-score” value was -0.133.
GGGCTACA was tested, and the “PBM E-score” value was -0.0843.
In the case of TACGGAAA, the “PBM E-score” value is reported as 0.316.
With CCCGATAA the “PBM E-score” value was 0.417.
With AGTTACCG the “PBM E-score” value was 0.266.
AACCGGAA was tested, and the “PBM E-score” value was 0.337.
ATACCGTA was tested, and the “PBM E-score” value was 0.092.
GTTATCGA was tested, and the “PBM E-score” value was 0.165.
AGCCCTTA was tested, and the “PBM E-score” value was -0.128.
For ACCTGCTG, the “PBM E-score” value was -0.058.
In the case of ATTTCACA, the “PBM E-score” value is reported as -0.131.
For GCCAGTTA, the “PBM E-score” value was -0.14.
With TGCCGAAA the “PBM E-score” value was 0.303.
For AGACCGAT, the “PBM E-score” value was 0.35.
AGGTACGG was tested, and the “PBM E-score” value was 0.0524.
CTCCGGTA was tested, and the “PBM E-score” value was 0.439.
In the case of CACGGACA, the “PBM E-score” value is reported as 0.312.
In the case of CTAACTCC, the “PBM E-score” value is reported as 0.403.
With ACCCCCGC the “PBM E-score” value was 0.217.
For AATGATCA, the “PBM E-score” value was -0.179.
For CTGGTCAC, the “PBM E-score” value was -0.325.
For ACTAGACA, the “PBM E-score” value was -0.0952.
For ATGTGACG, the “PBM E-score” value was -0.166.
For ATATCTCC, the “PBM E-score” value was 0.437.
In the case of GAGGCATA, the “PBM E-score” value is reported as 0.00364.
With AGCGGAAC the “PBM E-score” value was 0.243.
In the case of CCGCCGCA, the “PBM E-score” value is reported as 0.135.
For AGGCCGAT, the “PBM E-score” value was 0.327.
With AGTTACTA the “PBM E-score” value was -0.128.
With AATCACAT the “PBM E-score” value was 0.0324.
CACGTCGG was tested, and the “PBM E-score” value was 0.28.
AACGATAC was tested, and the “PBM E-score” value was -0.2.
CTAGAGGA was tested, and the “PBM E-score” value was -0.241.
For TACCCGGA, the “PBM E-score” value was 0.38.
With ATTCCGGC the “PBM E-score” value was 0.37.
With ATACCGCA the “PBM E-score” value was 0.284.
For CTGGAGGC, the “PBM E-score” value was -0.096.
AAACCCGT was tested, and the “PBM E-score” value was 0.361.
In the case of CTCCCCGC, the “PBM E-score” value is reported as 0.204.
For CCGAAATA, the “PBM E-score” value was 0.351.
In the case of CCGTCGGA, the “PBM E-score” value is reported as 0.335.
In the case of CTATCGCC, the “PBM E-score” value is reported as 0.102.
In the case of CGGCTCTC, the “PBM E-score” value is reported as 0.0925.
In the case of ATGGACGA, the “PBM E-score” value is reported as 0.0824.
With CCGGACCA the “PBM E-score” value was 0.372.
For CGGATCTC, the “PBM E-score” value was 0.279.
In the case of AGGGAATA, the “PBM E-score” value is reported as 0.127.
AAACTAGC was tested, and the “PBM E-score” value was -0.188.
For ATCCGCCG, the “PBM E-score” value was 0.375.
In the case of AGAGATGG, the “PBM E-score” value is reported as -0.0221.
With AAACCCCG the “PBM E-score” value was 0.438.
GCCTGGAA was tested, and the “PBM E-score” value was -0.233.
With CGCGTAAA the “PBM E-score” value was 0.188.
For ATCCGATC, the “PBM E-score” value was 0.326.
With ACGCACCT the “PBM E-score” value was -0.185.
With GGGTGATA the “PBM E-score” value was 0.167.
With CCCGCCGA the “PBM E-score” value was 0.323.
With AGCGGACT the “PBM E-score” value was 0.287.
For CAATTTGC, the “PBM E-score” value was -0.103.
For ATTATCGG, the “PBM E-score” value was 0.432.
For GGTAGAAC, the “PBM E-score” value was -0.243.
GGATATCC was tested, and the “PBM E-score” value was 0.236.
AATCCGTC was tested, and the “PBM E-score” value was 0.232.
ACGGCGGA was tested, and the “PBM E-score” value was 0.273.
AGAACTCG was tested, and the “PBM E-score” value was 0.0147.
GCTTCGGA was tested, and the “PBM E-score” value was 0.327.
ACCGATAA was tested, and the “PBM E-score” value was 0.443.
In the case of GCGGCTCA, the “PBM E-score” value is reported as 0.073.
With ACTCCGAA the “PBM E-score” value was 0.397.
In the case of CAGGAGAA, the “PBM E-score” value is reported as -0.147.
In the case of TCGGACGA, the “PBM E-score” value is reported as 0.414.
With AGGGCTGG the “PBM E-score” value was -0.101.
For GGCCGCTA, the “PBM E-score” value was 0.225.
In the case of CCGATATC, the “PBM E-score” value is reported as 0.458.
With ACGATCGG the “PBM E-score” value was 0.258.
ACACCGGC was tested, and the “PBM E-score” value was 0.341.
For ATCCGGGC, the “PBM E-score” value was 0.364.
With AGCTTGCC the “PBM E-score” value was -0.108.
For AGCGGCAA, the “PBM E-score” value was 0.0491.
